From the GenesisPotency data set
The whole screen tested about 110 compounds, of which fewer than 10 were called active.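 The calls were made as follows: active = EC50 at or below 33 microM; inactive = the rest.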 Not all results are given here. Potency and affinity values are given separately.

biological target: Ammonium transporter MEP2, Saccharomyces cerevisiae (strain ATCC 204508 / S288c) (UniProt P41948); test: yeast MEP2-GFP fusion level changes, TOR pathway – flow cytometry, KU SAR set, S. cerevisiae, dose response (AID 488801)
Sequence (P41948 whole entry, the tested form may be a part): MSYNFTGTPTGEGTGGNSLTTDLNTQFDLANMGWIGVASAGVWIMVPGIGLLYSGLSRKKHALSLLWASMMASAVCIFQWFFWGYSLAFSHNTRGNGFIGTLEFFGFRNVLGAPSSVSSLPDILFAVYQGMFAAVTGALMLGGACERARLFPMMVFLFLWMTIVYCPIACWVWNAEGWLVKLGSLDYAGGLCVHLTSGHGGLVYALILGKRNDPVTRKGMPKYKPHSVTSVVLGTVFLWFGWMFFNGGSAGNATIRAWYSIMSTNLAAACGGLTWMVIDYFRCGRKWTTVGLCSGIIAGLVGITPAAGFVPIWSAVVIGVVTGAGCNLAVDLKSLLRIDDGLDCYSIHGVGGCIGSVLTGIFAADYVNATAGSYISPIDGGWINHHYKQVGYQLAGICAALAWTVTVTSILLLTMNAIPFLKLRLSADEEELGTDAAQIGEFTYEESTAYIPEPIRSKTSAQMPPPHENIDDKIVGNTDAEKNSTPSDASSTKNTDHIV

outcome, inactive:
O=[N+]([O-])c1ccc(O)c2ncccc12
CC(C)(C)c1ccc(NC(=O)COC(=O)c2ccc([N+](=O)[O-])s2)cc1
Nc1nc(NCc2ccco2)nc(Nc2cccc(F)c2)c1[N+](=O)[O-]
CC(C)(C)C(=O)NC(=S)NNC(=O)c1ccc(-c2ccccc2)cc1
CNc1nc(N)c([N+](=O)[O-])c(NCc2ccccc2)n1
CCC(C)Nc1nc(N)c([N+](=O)[O-])c(Nc2cccc(F)c2)n1 (stereo not drawn)
Nc1nc(Nc2ccccc2F)nc(Nc2cccc(F)c2)c1[N+](=O)[O-]
CNc1nc(N)c([N+](=O)[O-])c(Nc2cc(OC)ccc2OC)n1
O=C(CCc1ccccc1)NNC(=S)NC(=O)c1ccccc1
CC(Oc1ccc(Cl)cc1)C(=O)NNC(=S)NC(=O)c1ccco1 (stereo not drawn)
O=[N+]([O-])c1cc(O)c2ncccc2c1
Cc1ccc2nc(Cl)c3nnnn3c2c1
Cc1nn2c(-c3ccncc3)nnc2c2ccccc12
